Experimental data published in PubChem BioAssay (NCI).
This is part of a sample that, as a whole, favours compounds with a hit. Of some 79,000 tested, about 15% had one in any assay. Unmarked numbers belong to inactive results. Calls of active or inactive are those of the source. No stated cut-off is given here; in the data, active means growth inhibition above about 70%; inactive means the rest.

What was measured:
[1] = NCI Yeast Anticancer Drug Screen. Data for the rad50 strain (AID 155);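 further: 0% = growth of vehicle-only cultures of the same strain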; conditions: S. cerevisiae rad50 strain growth inhibition, active compounds read high; at 50.0 µM unless noted
How it was run: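 Inhibition values express reduced yeast growth in compound-treated cultures relative to vehicle-treated controls.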

[2] = NCI Yeast Anticancer Drug Screen. Data for the mec2-1 strain (AID 157); conditions: S. cerevisiae mec2-1 strain, active compounds read high; at 50.0 µM unless noted
How it was run: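 Strain: mec2-1 (DNA repair/cell cycle alteration). Compound exposure, then growth measured; inhibition expressed relative to vehicle.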

[3] = NCI Yeast Anticancer Drug Screen. Data for the sgs1 mgt1 strain (AID 161);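 further: 0% = growth of cultures given vehicle only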; conditions: S. cerevisiae sgs1 mgt1 strain, active compounds read high; at 50.0 µM unless noted
How it was run: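 Read-out: growth inhibition vs vehicle controls. Cells: mutant yeast strain deficient in DNA damage repair.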

[4] = NCI Yeast Anticancer Drug Screen. Data for the cln2 rad14 strain (AID 165);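 further: 0% = growth equal to vehicle treated cultures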; conditions: S. cerevisiae cln2 rad14 strain, active compounds read high; at 50.0 µM unless noted
How it was run: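 Compounds are applied to the cln2 rad14 yeast strain, and growth is then compared with that of vehicle-treated cultures to give inhibition.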

[5] = NCI Yeast Anticancer Drug Screen. Data for the bub3 strain (AID 167); conditions: S. cerevisiae bub3 mutant strain, active compounds read high; at 50.0 µM unless noted
How it was run: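 Steps: expose the mutant yeast strain to compound; grow alongside vehicle-treated cultures; measure growth; express inhibition against the vehicle cultures.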

[6] = NCI Yeast Anticancer Drug Screen. Data for the mlh1 rad18 strain (AID 175); conditions: S. cerevisiae mlh1 rad18 strain growth inhibition, active compounds read high; at 50.0 µM unless noted
How it was run: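 Read-out is yeast growth inhibition, calculated against vehicle-only controls. The compound was applied to a strain engineered with DNA damage repair alterations.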

Row | Compound | growth inhibition [1] | growth inhibition [2] | growth inhibition [3] | growth inhibition [4] | growth inhibition [5] | growth inhibition [6]
1 | O=C(/C=C/c1ccc(O)c(O)c1)OC1CC(O)(C(=O)O)CC(O)C1O (stereo not given) (tested in a mixture with another compound) | -26.6% | -13.9% | -9.35% | -17.1% | 4% | -12.3%
2 | O=c1[nH]c(=O)n(C2CC(O)C(CO)O2)cc1OCCCc1ccccc1 (stereo not given) | -27.8% | 0.75% | 12.2% | 13.8% | -0.5% | -3.2%
3 | NNC(=O)C(c1ccccc1)c1ccccc1 | 6.4% | -8.95% | -18.8% | 3% | -28.9% | -0.25%
4 | C=CCSC(=S)Nc1nc2ccc([N+](=O)[O-])cc2s1 | -4.1% | 8.9% | 7.45% | 7.8% | -10.8% | -5.9%
5 | COc1cc(CNc2ccccc2)ccc1O | -15.2% | 6.1% | -16.9% | -8.1% | 10.9% | -8.4%
6 | Cc1ccc(S(=O)(=O)NC(=O)NNc2ccc(F)cc2)cc1 | 2.5% | 2.15% | 1.65% | 17.9% | -12.1% | 42.5%
7 | N#Cc1c[nH]c(=O)[nH]c1=O | -25.3% | -25.4% | -13.4% | 2.15% | 1.85% | -45.6%
8 | CN(C)c1nc(NC(=O)NC(=O)c2c(F)cccc2F)nc(N(C)C)n1 | -2% | 11.3% | 1.55% | 8.45% | 18.8% | 10.3%
9 | C=C(Br)CN(C#N)CC(=C)Br | -24.4% | -18.1% | 13.8% | -4.25% | -10.5% | -56.9%
10 | Cc1ccc(N=Nc2ccc(C)cc2NC(=O)c2cccc3ccccc23)cc1 | -12.6% | -8% | -12.2% | -90.5% | -1.95% | -2.7%
11 | O=C(Nc1ccc(Cl)cc1[N+](=O)[O-])Oc1ccc(C2CCCCC2)cc1 | 98.2% (active) | 94.3% (active) | 98% (active) | 87% (active) | 98% (active) | 97.5% (active)
12 | CCC(Cl)COP(=O)(OCC(Cl)CC)O/C(C)=C(\C)OP(=O)(OCC(Cl)CC)OCC(Cl)CC (stereo not given) | 13.8% | 13.3% | 27.4% | 9.7% | 0.4% | -1.7%
13 | CC1(C)CCC(CC(=O)O)(CC(=O)O)CC1 | -5.25% | 8.8% | -1.7% | -17.3% | -2.9% | 11.4%
14 | CCNC(=O)c1ccccc1N=NN(C)C | -1.15% | 25.4% | -0.65% | 5.65% | 5% | 21.9%
15 | CN1N=CSC12C(=O)N(c1ccccc1)C(=O)N2c1ccccc1 (stereo not given) | 0.4% | -1.55% | 0.95% | 20.1% | 3.15% | -14.2%
16 | COc1ccc(Br)cc1C1OC(=O)c2c(OC)c(OC)cc([N+](=O)[O-])c21 (stereo not given) | 33.9% | 5.25% | 20.5% | 8.2% | 2.3% | 18.2%
17 | NN=C(c1ccc([N+](=O)[O-])cc1)c1ccc([N+](=O)[O-])cc1 | -3.3% | 0.55% | -25.6% | -9.65% | 27% | -0.7%
18 | CC1CCC2C(=O)OC(=O)C2C1 (stereo not given) | 6.2% | -10.2% | 11.6% | 23.6% | 18.4% | 4.7%
19 | N#Cc1c(-c2ccccc2)[nH]c2ccccc2c1=O | 54.7% | 55.4% | 2.05% | 11.3% | -3.65% | -17.5%
20 | c1ccc(C2c3ccccc3CN2c2ccccc2)cc1 (stereo not given) | 25.4% | 6.2% | 11.4% | 9.4% | 23.1% | 2.35%

Row | Compound | growth inhibition [1] | growth inhibition [2] | growth inhibition [3] | growth inhibition [4] | growth inhibition [5] | growth inhibition [6]
21 | O=c1[nH]c(=O)c2[nH]c(Br)nc2[nH]1 | 2.35% | -4.3% | -12.7% | 0.2% | -8.45% | 3.85%
22 | N#CC1CCC[N-]C1.N#CC1CCC[N-]C1.[Cl][Pt+2][Cl] (stereo not given) | 50.6% | 4.75% | 32.4% | 21.1% | 4.3% | 42.4%
23 | CCOC(=N)n1c(=O)n(C2=NCCN2)c2ccccc21 | 0.45% | 0.35% | -48.5% | 1.95% | 22.2% | -43.8%
24 | CCCCCCC(/C=N/NC(=O)CCCCCCCCC(=O)N/N=C/C(=C/c1ccccc1)CCCCCC)=C\c1ccccc1 | 11.4% | 1.85% | -5.95% | -5.05% | -1.45% | 15.9%
25 | [N-]=[N+]=Nc1c2c(nc3ccccc13)CCCC2 | -38.1% | -10.2% | -21.4% | -51.1% | 0.3% | -4.4%
26 | COC(=O)CC(C)N(c1ccc(Cl)c(Cl)c1)S(=O)(=O)c1ccc(C)cc1 (stereo not given) | 37.9% | -0.15% | 4.1% | -19.1% | -6.05% | 11.1%
27 | COC(NC(=O)Nc1ccccc1C)(C(F)(F)F)C(F)(F)F | -12.3% | -22.4% | -34.4% | 2.8% | -24.4% | -12.8%
28 | CC1(C)OCC(N)[C@@H](O)CO1 (stereo not given in full) | 5% | 12.9% | 13.3% | -26.2% | 3.5% | -0.65%
29 | COc1ccc2c(c1)[n+](=O)c(C(=O)C/C(=N/NC(=O)C[N+](C)(C)C)C(=O)Nc1cccc(C)c1C)c(C)n2O | -23.6% | -2.25% | -41% | -5.5% | 22.9% | -13.9%
30 | C/C(=N\NC(=S)Nc1nccs1)c1ccccn1 | 96.7% (active) | 97.8% (active) | 97.6% (active) | 90.5% (active) | 96% (active) | 98.4% (active)
31 | COc1cc(C2c3cc4c(c(OC5OC(CO)C(O)C5O)c3CC3COC(=O)C32)OCO4)cc(OC)c1OC (stereo not given) | 34.4% | 6.65% | 17.9% | 19.9% | -0.95% | 5.7%
32 | O=c1[nH]c2cccc([N+](=O)[O-])c2c2ccccc12 | 5.85% | 26.6% | 14.1% | 23% | -6.35% | 11.2%
33 | CCc1ccc(-c2cc(-c3ccc(CC)cc3)cc(-c3ccc(CC)cc3)c2)cc1 | 20.1% | -10.1% | -18.9% | 0.3% | -4.7% | 7.95%
34 | CCOC(=O)C(CCCCNC(=O)CC)NC(=O)CC (stereo not given) | 3.5% | 1.3% | 3.3% | 3.55% | 11.2% | 2.65%
35 | COC(=O)CC1C(C)(C)C(=O)C2CC3=C4CC(=O)OC(c5ccoc5)C4(C)CCC3C1(C)C2=O (stereo not given) | 1.3% | 2.4% | -20.1% | -8.3% | -31.9% | 16.8%
36 | O=C1OCC=C1Sc1ccccc1 | -1.7% | -8.05% | -13.4% | -7.7% | -2.4% | -8.8%
37 | CC/C=C/C(=O)CC(O)(C(F)(F)F)C(F)(F)F | -30.9% | 9.1% | 12.5% | -20.9% | -29.8% | -20.8%
38 | CN1C(=O)C(c2c[nH]c3ccccc23)N(C)C(=O)C1c1c[nH]c2ccccc12 (stereo not given) | -29.9% | -10.8% | -79.5% | -20.1% | -27.9% | -20%
39 | CCOc1ccc([N+](=O)[O-])cc1[N+](=O)[O-] | 43.3% | 2.1% | -11.3% | -55.5% | -25.6% | -2.6%
40 | O=CNc1nc[nH]c1-c1noc(=O)[nH]1 | -2.75% | -9.5% | -3.5% | -23.9% | -10.8% | -6.8%
